Compound activity deposited in PubChem BioAssay by National Center for Advancing Translational Sciences (NCATS).
LmPK inh – LmPK (Leishmania mexicana) enzyme inhibition; Q27686; purified LmPK, Kinase-Glo ATP luminescence, 1 h; Potency, µM (titrated, usually from 57.5 µM), most hits filed as inhibitors; 0.37% of 290,000 active
Target sequence (Q27686 whole entry, looked up): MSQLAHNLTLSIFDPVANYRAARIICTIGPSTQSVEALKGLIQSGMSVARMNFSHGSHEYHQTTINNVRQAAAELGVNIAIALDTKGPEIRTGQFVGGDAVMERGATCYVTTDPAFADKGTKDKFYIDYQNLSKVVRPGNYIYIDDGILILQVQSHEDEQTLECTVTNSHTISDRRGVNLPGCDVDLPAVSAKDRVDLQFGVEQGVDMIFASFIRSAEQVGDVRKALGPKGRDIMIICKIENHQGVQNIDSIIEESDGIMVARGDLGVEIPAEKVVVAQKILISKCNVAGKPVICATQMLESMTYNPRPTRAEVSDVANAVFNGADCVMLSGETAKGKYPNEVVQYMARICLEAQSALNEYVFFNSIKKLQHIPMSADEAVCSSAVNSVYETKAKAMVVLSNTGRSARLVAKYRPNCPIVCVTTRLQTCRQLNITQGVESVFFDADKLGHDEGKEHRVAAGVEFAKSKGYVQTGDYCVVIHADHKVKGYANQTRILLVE
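In 50 mM imidazole pH 7.2 with 7 mM MgCl2, LmPK (0.1 nM) turned over PEP (0.5 mM) and ADP (0.1 mM) for 1 h at room temperature. Luciferase read-out of ATP.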
Pf growth 96h – P. falciparum growth inhibition at 96 hours. P. falciparum luciferase reporter growth, 96 h. Potency, µM (titrated, usually from 28.7 µM), most hits filed as inhibitors. 6.9% of 320,000 active
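P. falciparum expressing integrated firefly luciferase, in erythrocytes at 2% hematocrit, 0.05% parasitemia, incubated with compounds 96 h at 37 C, 5% CO2. Growth inhibition read as loss of luminescence; two-generation exposure targets delayed-death apicoplast inhibitors.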
Pf growth 48h – P. falciparum growth inhibition at 48 hours (one generation); AID 504832; Potency, µM (top dose mostly 28.7 µM), most hits filed as inhibitors; P. falciparum luciferase growth in erythrocytes, 48 h; 5.9% of 310,000 active
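Here the parasites carry a stable luciferase gene and grow inside erythrocytes in Albumax-based RPMI medium with compound for one erythrocytic cycle. Activity is scored as loss of luminescent signal.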
Cycloheximide cs – counter-screen hit for Shiga toxin inhibitors, cycloheximide; cell reporter, cycloheximide protein synthesis inhibition counterscreen; max response, %; 12% of 300,000 active; in the data active = max response mostly above about 13%, no sharp cut-off; inactive = mostly below about 14%; also: read at 38.3 µM for the half of the compounds with a filed dose
Shiga toxin inh – inhibitors of Shiga toxin in Vero cells | Vero cells, Shiga toxin protein synthesis inhibition reporter | inhibition, % at 38.7 µM | 9.2% of 290,000 active | AID 2315; in the data active = inhibition mostly above about 28%, no sharp cut-off; inactive = mostly below about 43%
Numbers stand for hits; 0 = inactive; ? = inconclusive; - = not tested or not shown; [ ] = another dose, or the depositor's remark. Most compounds without a hit are left out; they make up all but 22% or so of the library. Unless noted, calls follow the shape of the dose curve; as a rule, active = well fitted inhibition curve with a large enough effect; inconclusive = small, poorly fitted or top-dose-only effect, or another doubt; inactive = no such curve, though single readings can be large or run the other way.

SMILES | LmPK inh | Pf growth 96h | Pf growth 48h | Cycloheximide cs | Shiga toxin inh
O=S(=O)(c1ccc(-c2nnc(SCc3nnc(-c4ccccc4)o3)o2)cc1)N1CCCC1 | 0 | 0 | ? | 0 | 0
Brc1ccc(C2Nc3cccc4cccc(c34)N2)s1 | 0 | 0 | ? | 0 | 0
COc1cc(C(CC(=O)N2CCCC2)c2c(OC)cc(OC)c3ccc(=O)oc23)cc(OC)c1OC (stereo not given) | 0 | 13µM | 13µM | 0 | 0
COCCN(C(=O)CSc1nc2ccccc2c(=O)n1C(C)COC)c1c(N)n(Cc2ccccc2)c(=O)[nH]c1=O (stereo not given) | 0 | 0 | ? | 0 | 0
CCN(CC)c1ccc(-n2nc3cc(C)c(NC(=O)c4ccccc4C)cc3n2)c(C)c1 | - | - | - | 0 | 0
O=C(Nc1ccccc1N1CCN(C(=O)c2ccc(Cl)cc2)CC1)c1cccc(F)c1 | 0 | 0 | ? | 0 | 0
Cc1ccc(-c2cnc(-c3ccccc3C(=O)O)o2)cc1 | 0 | 0 | 0 | 28.9 | 61.3
O=C(c1ccccc1)c1cnc(-c2ccccc2)s1 | 0 | 0 | 0 | 0 | 0
Cc1[nH]n(-c2ccccc2)c(=O)c1Sc1ccc(Cl)cc1 | 0 | ? | 0 | 0 | 0
CCn1c(SCC(=O)c2ccccc2)nnc1-c1ccoc1C | 0 | 0 | 0 | 21 | 50
CCOc1ccc(CCNC(=O)c2ccc3c(=O)[nH]c4c(C(=O)NC(C)C)sc(=S)n4c3c2)cc1 | 0 | 3.3µM | ? | 0 | 0
CC(C)NS(=O)(=O)c1ccc(OCC(=O)Nc2ccc(F)cc2F)cc1 | 0 | 0 | - | 0 | 0
C/C(=N\OCc1ccccc1)c1c(O)cc(C(C)C)n(-c2ccccc2)c1=O | 0 | 0 | 0 | 0 | 0
Cc1cc(-c2nnc(CCC(=O)N(C)C(C)c3cccs3)o2)no1 (stereo not given) | 0 | 0 | 0 | 48 | 77
COc1cccc(NC(=O)COC(=O)CCS(=O)(=O)c2ccc(C)cc2)c1 | 0 | 0 | 0 | 0 | 0
COc1ccc(-n2nc(C(=O)NCC(=O)NC(C)C)c3ccccc3c2=O)cc1 | 0 | 0 | 0 | 0 | 0
CN(CC(=O)NCCc1ccc(Cl)cc1)S(=O)(=O)c1cccs1 | 0 | 0 | 0 | 22 | 34
Cc1cccc(NC(=O)Nc2cc(C)cc(C)n2)c1 | 0 | 0[5.75 µM] | 0 | 65 | 148
CCN(CC)c1ccc(N2C(=O)/C(=C\c3cccs3)SC2=S)cc1 | 0 | - | 0 | 0 | 0
Cc1ccc(S(=O)(=O)N2Cc3ccccc3CC2C(=O)Nc2ccc3c(c2)OCO3)cc1 (stereo not given) | 0 | - | 0 | 30 | 60
CCc1ccc2oc(C(=O)Nc3ccc(S(N)(=O)=O)cc3)c(C)c2c1 | 0 | 0 | 0 | 0 | 0
Oc1ccccc1-c1nnc(COc2ccc(Cl)cc2Cl)o1 | 0 | 0 | 0 | 45 | 74
CCCNC(=S)Nc1ccc(Oc2ccccc2)cc1 | 0 | 0 | - | 0 | 0
CC(C)C[C@@H]1NC(=O)[C@H](C(C)C)NC(=O)c2cc([N+](=O)[O-])cc(I)c2NCC[C@@H](C(N)=O)NC1=O | 0 | 2.1µM | ? | 0 | 0
CC(OC(=O)c1ccc(F)c(S(=O)(=O)N2CCOCC2)c1)C(=O)NC1CCCC1 (stereo not given) | - | 0 | 0 | - | -
SMILES | LmPK inh | Pf growth 96h | Pf growth 48h | Cycloheximide cs | Shiga toxin inh
CC(C)[C@H](NC(=O)NC1CCCC1)C(=O)O | 0 | - | 0 | 0 | 0
Cc1cc(C)nc(NS(=O)(=O)c2ccc(N/C=C/C(=O)c3ccc(Cl)cc3)cc2)n1 | 0 | 0 | 0 | 11 | 0
Cn1cc(CN2CCC(C(O)c3cccs3)CC2)c(-c2ccccc2F)n1 (stereo not given) | 0 | 0 | 0 | 0 | 0
COc1ccc(C(=O)NCCCSC)cc1OC1CCN(C(C)C)CC1 | 0 | 0 | ? | 0 | 0
COc1cc(NC(=O)CSCc2ccccc2)c(C(=O)O)cc1OC | 0 | 0 | 0 | 0 | 0
COc1ccc(/C=N/OCC(=O)N=Nc2c(O)[nH]c3ccc(Br)cc23)cc1OC | 0 | 0 | 0 | 0 | 0
Cc1cc(O)c(NC(=O)c2cc([N+](=O)[O-])ccc2Cl)cc1C | 0 | 0 | ? | 0 | 0
O=C(O)c1ccc(NS(=O)(=O)c2ccc(NC(=O)c3ccccc3Cl)cc2)cc1 | 0 | 6.6µM | 0 | 0 | 0
Cn1c(=O)c(C(=O)COC(=O)c2cc(C3CC3)nc3ccccc23)c(N)n(Cc2ccccc2)c1=O | 0 | 9.3µM | ? | 0 | 0
Cc1cccnc1NC(=O)c1cc2ccccc2oc1=O | ? | 0 | 0 | 30 | 115
CCN(CC(=O)NC(C)(C)C)C(=O)CCl | 0 | ? | 12µM | 0 | 0
C=CCn1c(O)c(N=NC(=S)Nc2ccccc2C)c2cc(S(=O)(=O)N3CCOCC3)ccc21 | 0 | 13µM | 2.9µM | 0 | 0
CN(CCO)S(=O)(=O)c1ccc2c(c1)C(=NN)c1cc(S(=O)(=O)N(C)CCO)ccc1-2 | 0 | 0 | 0 | 0 | 0
CCCCCN(C(=O)CN1CCC(Cc2ccccc2)CC1)c1c(N)n(CCCC)c(=O)[nH]c1=O | 0 | 0 | ? | 0 | 0
CCCn1c(N)c(N(CCOC)C(=O)c2ccc(-c3ccc(Cl)cc3)o2)c(=O)[nH]c1=O | - | 0 | ? | - | -
COc1ccc(CN2C(=O)c3cccnc3C2=O)cc1S(=O)(=O)NCc1ccco1 | 0 | ? | 0 | 21 | 51
CN(CC(=O)Nc1ccccc1Cl)C(=O)COC(=O)c1cnccn1 | 0 | 0 | 0 | 0 | 0
O=C(COC(=O)c1cc[n+]([O-])cc1)Nc1ccc([N+](=O)[O-])cc1 | 0 | 0 | 0 | 0 | 0
COC(=O)c1sc2nc3c(cc2c1N)COC(C)(C)C3 | 0 | 0 | 0 | 79.8 | 198.3
CC(=O)c1c(C)[nH]c(C(=O)NCC2CCCCC2)c1C | 0 | 0 | 0 | 0 | 63
COc1ccc(CC(=O)NNC(=O)c2cc(C)oc2C)cc1OC | - | 0 | 0 | - | -
Cc1cc(SCC(=O)c2cccc([N+](=O)[O-])c2)nc(=O)[nH]1 | 0 | 0 | 0 | 35 | 80
O=S(=O)(Nc1ccccc1)c1cccc2nsnc12 | 0 | 8.28µM | 0 | 0 | 0
Cn1cccc1C(=O)NC(=O)COC(=O)C12CC3CC(CC(O)(C3)C1)C2 | ? | 0 | - | 43 | 53
CC(=O)Nc1ccc(CN(C)CC2CCCN(CCc3cccc(C(F)(F)F)c3)C2)cc1 (stereo not given) | 0 | ? | 4.1µM | 0 | 0
SMILES | LmPK inh | Pf growth 96h | Pf growth 48h | Cycloheximide cs | Shiga toxin inh
CC(=O)c1nnn(-c2c(F)cccc2F)c1C | 0 | 0 | 0 | 12.2 | 0
Cc1ccc(C2C(C(=O)c3cc4ccccc4o3)=C(O)C(=O)N2CCN2CCOCC2)o1 (stereo not given) | 0 | 0 | 0 | 24 | 54
COc1cccc(CNS(=O)(=O)c2c(C)[nH]c(C)c2C(=O)N2CCCCC2)c1 | 0 | 0 | 0 | 0 | 0
CCC(=O)Nc1nnc(SCC(=O)Nc2cccc(Cl)c2)s1 | 0 | 0 | 0 | 0 | 0
COc1ccc(-c2noc(CCCC(=O)O)n2)cc1 | 0 | - | ? | 0 | 0
NNc1nc(-c2ccccc2Cl)nc2sc3c(c12)CCCC3 | 0 | ? | ? | 46 | 52
CC(C)(C)C(=O)/C=c1\[nH]c(=O)/c(=C\c2ccc(F)cc2)s1 | 0 | - | ? | 11.2 | 0
COc1ccc(/C=C\C(=O)c2c(O)ccc3c(C)cc(=O)oc23)cc1OC | 0 | - | 9.28µM | 0 | 0
